Laboratory results as given in PubChem BioAssay (NCI).
The panel holds about 83,000 compounds, 20% with a hit somewhere; the sample as a whole holds those more often.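 48-hour exposure, single concentration, 96-well plates; percent growth endpoint where 0 means no net growth. Active: below 10.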 Calls of active or inactive are those of the source.

Legend:
Experiment in all cases: NCI-60 one-dose screen, 48 h (100 = growth as untreated, 0 = no growth, -100 = all killed)
HCT-15 colon = conditions: 10 µM
HT29 colon = conditions: 10 µM
SNB-75 CNS = conditions: 10 µM
SNB-19 CNS = conditions: 10 µM
U251 CNS = conditions: 10 µM
PC-3 prostate = conditions: 10 µM
UACC-62 melanoma = conditions: 10 µM unless noted
LOX IMVI melanoma = conditions: 10 µM
SK-MEL-28 melanoma = conditions: 10 µM
EKVX NSCLC = conditions: 10 µM
SN12C renal = conditions: 10 µM
UO-31 renal = conditions: 10 µM
TK-10 renal = conditions: 10 µM unless noted
ACHN renal = conditions: 10 µM
CAKI-1 renal = conditions: 10 µM
A498 renal = conditions: 10 µM
CCRF-CEM leukemia = conditions: 10 µM
MOLT-4 leukemia = conditions: 10 µM
SK-MEL-5 melanoma = conditions: 10 µM
SK-MEL-2 melanoma = conditions: 10 µM

Measured: growth

COC(=O)/C=C1\Sc2cc(F)ccc2NC1=O
inactive: HCT-15 colon 106% | HT29 colon 97.8% | SNB-75 CNS 86.6% | SNB-19 CNS 95% | U251 CNS 93.2% | PC-3 prostate 92.2% | UACC-62 melanoma 88.8% | LOX IMVI melanoma 93.4% | SK-MEL-28 melanoma 129% | EKVX NSCLC 88.2% | SN12C renal 116% | UO-31 renal 101% | TK-10 renal 139% | ACHN renal 111% | CAKI-1 renal 60.9% | A498 renal 126% | CCRF-CEM leukemia 87.9% | MOLT-4 leukemia 92.3%

CN(C)c1ccc2oc(=O)c3ccccc3c2c1
inactive: HCT-15 colon 101% | HT29 colon 86.7% | SNB-75 CNS 57.1% | SNB-19 CNS 81.3% | U251 CNS 94.3% | SK-MEL-5 melanoma 94.9% | UACC-62 melanoma 68.8% | LOX IMVI melanoma 88.8% | SK-MEL-28 melanoma 113% | SK-MEL-2 melanoma 106% | EKVX NSCLC 50.4% | SN12C renal 89.2% | TK-10 renal 107% | ACHN renal 103% | CAKI-1 renal 98.4% | CCRF-CEM leukemia 110% | MOLT-4 leukemia 131%

CN(C)c1nc2c([nH]1)c(=O)n(C)c(=O)n2C
inactive: HCT-15 colon 108% | HT29 colon 102% | SNB-75 CNS 102% | SNB-19 CNS 111% | U251 CNS 93.4% | SK-MEL-5 melanoma 101% | UACC-62 melanoma 105% | LOX IMVI melanoma 98.7% | SK-MEL-28 melanoma 110% | SK-MEL-2 melanoma 98.7% | EKVX NSCLC 104% | SN12C renal 105% | UO-31 renal 99.1% | TK-10 renal 107% | ACHN renal 102% | CAKI-1 renal 102% | A498 renal 89.6% | CCRF-CEM leukemia 92.5% | MOLT-4 leukemia 99.6%

Cc1cc2ccccc2c(O)c1C#N
inactive: HCT-15 colon 92.2% | HT29 colon 123% | SNB-75 CNS 78.3% | SNB-19 CNS 100% | U251 CNS 109% | SK-MEL-5 melanoma 104% | UACC-62 melanoma 97.7% | LOX IMVI melanoma 94.4% | SK-MEL-28 melanoma 115% | SK-MEL-2 melanoma 112% | EKVX NSCLC 108% | SN12C renal 95.3% | TK-10 renal 110% | ACHN renal 99.1% | CAKI-1 renal 115% | A498 renal 107% | CCRF-CEM leukemia 104% | MOLT-4 leukemia 108%

Cc1cc(OCCO)cc(C)c1Cl
inactive: HCT-15 colon 97.6% | HT29 colon 113% | SNB-75 CNS 124% | SNB-19 CNS 106% | U251 CNS 110% | SK-MEL-5 melanoma 112% | UACC-62 melanoma 95.7% | LOX IMVI melanoma 98% | SK-MEL-28 melanoma 118% | SK-MEL-2 melanoma 117% | EKVX NSCLC 142% | SN12C renal 98.9% | UO-31 renal 109% | TK-10 renal 123% | ACHN renal 116% | A498 renal 102% | CCRF-CEM leukemia 96.3% | MOLT-4 leukemia 100%

Nc1ccc(NC(=O)c2cccc(N)c2)cc1
inactive: HCT-15 colon 101% | HT29 colon 105% | SNB-75 CNS 91.3% | SNB-19 CNS 94.8% | U251 CNS 96.2% | SK-MEL-5 melanoma 103% | UACC-62 melanoma 96.5% | LOX IMVI melanoma 89.9% | SK-MEL-28 melanoma 104% | EKVX NSCLC 86.6% | SN12C renal 99.5% | TK-10 renal 123% | ACHN renal 97.8% | CAKI-1 renal 56.4% | A498 renal 90.6% | CCRF-CEM leukemia 88.8%

CCOC(=O)/C(C#N)=C/c1cccc(C)c1
inactive: HCT-15 colon 108% | HT29 colon 99% | SNB-75 CNS 80.8% | SNB-19 CNS 94.8% | U251 CNS 98.2% | SK-MEL-5 melanoma 101% | UACC-62 melanoma 92% | LOX IMVI melanoma 94.8% | SK-MEL-28 melanoma 109% | SK-MEL-2 melanoma 106% | EKVX NSCLC 98.9% | SN12C renal 103% | UO-31 renal 88.9% | TK-10 renal 98% | ACHN renal 98.9% | CAKI-1 renal 69.5% | A498 renal 101%

c1ccc(Cc2ccccc2)cc1
active: MOLT-4 leukemia -26.2%
inactive: HCT-15 colon 99% | HT29 colon 118% | SNB-75 CNS 98.9% | SNB-19 CNS 104% | U251 CNS 103% | PC-3 prostate 82.8% | UACC-62 melanoma 103% | LOX IMVI melanoma 99.5% | SK-MEL-28 melanoma 112% | EKVX NSCLC 102% | SN12C renal 95.1% | TK-10 renal 99% | ACHN renal 107% | CAKI-1 renal 85.7% | A498 renal 102% | CCRF-CEM leukemia 104%

C=CCc1cc(C(C)=O)cc(OC)c1O
inactive: HCT-15 colon 119% | HT29 colon 108% | SNB-75 CNS 89.2% | SNB-19 CNS 105% | U251 CNS 103% | PC-3 prostate 106% | UACC-62 melanoma 97.8% | LOX IMVI melanoma 100% | SK-MEL-28 melanoma 110% | SK-MEL-2 melanoma 130% | EKVX NSCLC 100% | SN12C renal 105% | TK-10 renal 102% | ACHN renal 121% | CAKI-1 renal 98.2% | A498 renal 100% | CCRF-CEM leukemia 106% | MOLT-4 leukemia 98%

CCNc1nc2c(cnn2C)c(=O)[nH]1
inactive: HCT-15 colon 122% | HT29 colon 96.2% | SNB-75 CNS 88.6% | SNB-19 CNS 109% | U251 CNS 97.8% | SK-MEL-5 melanoma 96.7% | UACC-62 melanoma 107% | LOX IMVI melanoma 95% | SK-MEL-28 melanoma 118% | SK-MEL-2 melanoma 103% | EKVX NSCLC 99.4% | SN12C renal 103% | UO-31 renal 85.7% | TK-10 renal 104% | ACHN renal 107% | CAKI-1 renal 93.9% | A498 renal 97.1% | CCRF-CEM leukemia 93.9% | MOLT-4 leukemia 102%

CC(C)=NNC(N)=S
inactive: HCT-15 colon 73.5% | HT29 colon 40.5% | SNB-75 CNS 93.5% | SNB-19 CNS 94.4% | U251 CNS 88.2% | SK-MEL-5 melanoma 90.2% | UACC-62 melanoma 91% | LOX IMVI melanoma 69.7% | SK-MEL-28 melanoma 94.1% | SK-MEL-2 melanoma 112% | SN12C renal 74.4% | UO-31 renal 79.3% | TK-10 renal 113% | ACHN renal 88.3% | CAKI-1 renal 83.3% | A498 renal 97.8% | CCRF-CEM leukemia 44.2% | MOLT-4 leukemia 60.4%

Cc1ccc(S(=O)(=O)O)c(C)c1
inactive: HCT-15 colon 104% | HT29 colon 103% | SNB-75 CNS 82.8% | SNB-19 CNS 109% | U251 CNS 97.1% | PC-3 prostate 99.1% | UACC-62 melanoma 120% | LOX IMVI melanoma 95.3% | SK-MEL-28 melanoma 106% | SK-MEL-2 melanoma 112% | SN12C renal 103% | UO-31 renal 73.6% | TK-10 renal 101% | ACHN renal 103% | CAKI-1 renal 96.3% | A498 renal 94.1% | CCRF-CEM leukemia 100% | MOLT-4 leukemia 98.6%

O=C1OC[C@H]2[C@H](c3ccc(O)c(O)c3)c3cc(O)c(O)cc3C[C@H]12
inactive: HCT-15 colon 116% | HT29 colon 115% | SNB-75 CNS 116% | SNB-19 CNS 120% | U251 CNS 116% | SK-MEL-5 melanoma 102% | UACC-62 melanoma 111% | LOX IMVI melanoma 113% | SK-MEL-28 melanoma 117% | SK-MEL-2 melanoma 26.4% | EKVX NSCLC 152% | SN12C renal 110% | UO-31 renal 47.2% | TK-10 renal 118% | ACHN renal 112% | A498 renal 134% | CCRF-CEM leukemia 205% | MOLT-4 leukemia 281%

NCC(=O)CCC(=O)O
inactive: HCT-15 colon 106% | HT29 colon 104% | SNB-75 CNS 104% | SNB-19 CNS 113% | U251 CNS 96.7% | PC-3 prostate 100% | UACC-62 melanoma 114% | LOX IMVI melanoma 99.6% | SK-MEL-28 melanoma 103% | SK-MEL-2 melanoma 126% | EKVX NSCLC 109% | SN12C renal 105% | TK-10 renal 114% | ACHN renal 99.2% | CAKI-1 renal 109% | A498 renal 110% | CCRF-CEM leukemia 109% | MOLT-4 leukemia 108%

CC1CCC(C(=O)O)N1 (centres undefined)
inactive: HCT-15 colon 110% | HT29 colon 94.1% | SNB-75 CNS 83.3% | SNB-19 CNS 102% | U251 CNS 96% | SK-MEL-5 melanoma 102% | UACC-62 melanoma 98.1% | LOX IMVI melanoma 99.2% | SK-MEL-28 melanoma 95.4% | EKVX NSCLC 107% | SN12C renal 92.7% | UO-31 renal 76.5% | TK-10 renal 101% | ACHN renal 91.6% | CAKI-1 renal 92.3% | A498 renal 84% | CCRF-CEM leukemia 101% | MOLT-4 leukemia 87.8%

CCCCCCCCCCC1CO1 (centres undefined)
inactive: HCT-15 colon 104% | HT29 colon 108% | SNB-75 CNS 94% | SNB-19 CNS 103% | U251 CNS 97.8% | SK-MEL-5 melanoma 100% | UACC-62 melanoma 112% | LOX IMVI melanoma 102% | SK-MEL-28 melanoma 98.4% | SN12C renal 102% | UO-31 renal 82.2% | TK-10 renal 112% | ACHN renal 109% | CAKI-1 renal 104% | A498 renal 108% | CCRF-CEM leukemia 97.2% | MOLT-4 leukemia 105%
